# Inconclusive results are not listed. Where a call stands in place of a potency, no number is given. The source made the active and inactive calls. Unless noted, the call rests on the fitted dose curve; in most records, active means well fitted curve in the direction sought with a large enough effect; inconclusive means small, poorly fitted or top-dose-only effect, or another doubt; inactive means no such curve, though single readings can be large; an effect the other way counts as inactive or inconclusive.
# How the values were obtained:
# [1] = target: Cytochrome P450 1A2 (Homo sapiens) (UniProt P05177); assay: p450-cyp1a2 (AID 410; calls by dose curve; further: potency means the concentration at half of the fitted maximal effect)
# Procedure, shortened: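 Luminescent readout of luciferin formed from Luciferin-ME by human CYP1A2; data normalized against complete inhibition by 57 uM furafylline. Enzyme 20nM, substrate 100uM at Km, 100mM KPO4 buffer, 60 min reaction at room temperature.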
# [2] = target: Mitogen-activated protein kinase 10 (Mus musculus) (UniProt Q61831); assay: JNK3 AlphaScreen Assay (AID 530; active means well fitted curve in either direction with a large enough effect, not every such curve was filed as active;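 further: kinase came from lysate of stimulated human HepG2 cells; signal reports phosphorylation of biotinylated GST-cJun 1-79 at Ser73 with 10 µM ATP; series mostly up to about 57 µM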)
# Procedure, shortened: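 Inhibitors reduce antibody binding to phosphorylated biotin-cJun, lowering AlphaScreen luminescence. Lysates from HepG2 cells pre-activated by IL-1beta plus TNF-alpha supplied JNK3; compounds were titrated.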
# [3] = target: 3',5'-cyclic-AMP phosphodiesterase 4B (Homo sapiens) (UniProt Q07343); assay: qHTS Assay for Inhibitors of PDE-IV (AID 607; active means well fitted activation curve with a large enough effect in the main read-out, with a control signal flat, not every such curve was filed as active)
# Procedure, shortened: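 ACTOne HEK293 cells carry a modified cAMP-gated CNG channel and express endogenous PDE4; plated 1000 cells/well, compounds up to 22.9 uM final. Membrane-potential dye fluorescence (ex 535/em 590) was read; parental cells received 10 uM forskolin + 100 uM RO 20-1724.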
# [4] = target: Cytochrome P450 3A4 (Homo sapiens) (UniProt P08684); assay: qHTS Assay for Inhibitors and Substrates of Cytochrome P450 3A4 (AID 884); further: potency means the concentration at half of the fitted maximal effect; nearly all actives have a fitted effect of over 50% in size
# Procedure, shortened: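 20 nM human CYP3A4 with 25 uM Luciferin-PPXE (at KM) in 200 mM KPO4, preincubated 10 min with compound; NADPH regeneration started a 60 min RT reaction. Luciferin detected by luminescence, normalized to 57 uM ketoconazole as full inhibition.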
# [5] = target: Cytochrome P450 3A4 (Homo sapiens) (UniProt P08684); assay: qHTS Assay for Activators of Cytochrome P450 3A4 (AID 885); further: nearly all actives have a fitted effect of over 65% in size
# Procedure, shortened: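 20nM CYP3A4 + 25uM Luciferin-PPXE (=KM), 200mM KPO4; cpd 10 min RT; NADPH regen, 60 min RT; stop w/ detection buffer, 20 min; luminescence. Normalized to 57 uM ketoconazole.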
# [6] = target: Cytochrome P450 2D6 (Homo sapiens) (UniProt P10635); assay: qHTS Assay for Inhibitors and Substrates of Cytochrome P450 2D6 (AID 891); further: potency means the concentration at half of the fitted maximal effect; nearly all actives have a fitted effect of over 60% in size
# Procedure, shortened: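 Human CYP2D6 (5 nM) with 30 uM Luciferin-ME EGE (at Km) in 100 mM KPO4, compound preincubated 10 min, then NADPH regeneration system for 60 min at room temperature. Luciferin read by luminescence; normalized to 1.43 uM quinidine.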
# [7] = target: Cytochrome P450 2C19 (Homo sapiens) (UniProt P33261); assay: qHTS Assay for Inhibitors and Substrates of Cytochrome P450 2C19 (AID 899); further: potency means the concentration at half of the fitted maximal effect; nearly all actives have a fitted effect of over 60% in size
# Procedure, shortened: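 In 50mM KPO4, the reaction held 5nM enzyme and KM-level (10uM) Luciferin-H EGE; it ran 60 min at 37C after NADPH regeneration and a 10 min compound preincubation. Luminescence values were scaled to 57uM ketoconazole as complete inhibition.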
# Cytochrome P450 3A4 (Homo sapiens), sequence (P08684 whole entry, looked up): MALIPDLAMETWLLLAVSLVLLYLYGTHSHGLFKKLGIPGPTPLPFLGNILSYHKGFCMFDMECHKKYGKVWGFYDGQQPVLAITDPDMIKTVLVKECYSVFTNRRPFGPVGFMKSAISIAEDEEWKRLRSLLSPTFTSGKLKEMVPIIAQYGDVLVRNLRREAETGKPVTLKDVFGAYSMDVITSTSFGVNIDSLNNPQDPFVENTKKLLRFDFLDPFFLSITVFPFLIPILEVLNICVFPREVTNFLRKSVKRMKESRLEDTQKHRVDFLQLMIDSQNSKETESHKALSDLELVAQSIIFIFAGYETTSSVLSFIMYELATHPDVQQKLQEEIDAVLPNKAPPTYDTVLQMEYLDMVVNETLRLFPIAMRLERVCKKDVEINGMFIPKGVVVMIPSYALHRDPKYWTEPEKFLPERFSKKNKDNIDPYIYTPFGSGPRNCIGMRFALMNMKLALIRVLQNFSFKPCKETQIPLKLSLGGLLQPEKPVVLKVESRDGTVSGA
# Cytochrome P450 1A2 (Homo sapiens), sequence (P05177 whole entry, looked up): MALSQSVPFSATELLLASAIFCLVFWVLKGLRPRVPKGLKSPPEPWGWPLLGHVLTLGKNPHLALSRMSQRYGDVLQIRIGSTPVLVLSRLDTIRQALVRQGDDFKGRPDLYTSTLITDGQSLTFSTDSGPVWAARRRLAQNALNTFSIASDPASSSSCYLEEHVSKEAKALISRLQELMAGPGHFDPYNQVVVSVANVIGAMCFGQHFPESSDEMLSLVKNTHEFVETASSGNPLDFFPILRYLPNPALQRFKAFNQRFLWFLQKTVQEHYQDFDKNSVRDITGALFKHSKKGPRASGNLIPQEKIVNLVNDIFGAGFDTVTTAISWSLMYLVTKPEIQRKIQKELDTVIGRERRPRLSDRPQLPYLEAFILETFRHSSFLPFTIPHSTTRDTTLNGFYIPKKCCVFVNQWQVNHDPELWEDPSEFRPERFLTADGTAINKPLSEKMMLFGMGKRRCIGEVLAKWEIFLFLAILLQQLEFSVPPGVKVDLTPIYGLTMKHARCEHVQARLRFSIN
# 3',5'-cyclic-AMP phosphodiesterase 4B (Homo sapiens), sequence (Q07343 whole entry, looked up): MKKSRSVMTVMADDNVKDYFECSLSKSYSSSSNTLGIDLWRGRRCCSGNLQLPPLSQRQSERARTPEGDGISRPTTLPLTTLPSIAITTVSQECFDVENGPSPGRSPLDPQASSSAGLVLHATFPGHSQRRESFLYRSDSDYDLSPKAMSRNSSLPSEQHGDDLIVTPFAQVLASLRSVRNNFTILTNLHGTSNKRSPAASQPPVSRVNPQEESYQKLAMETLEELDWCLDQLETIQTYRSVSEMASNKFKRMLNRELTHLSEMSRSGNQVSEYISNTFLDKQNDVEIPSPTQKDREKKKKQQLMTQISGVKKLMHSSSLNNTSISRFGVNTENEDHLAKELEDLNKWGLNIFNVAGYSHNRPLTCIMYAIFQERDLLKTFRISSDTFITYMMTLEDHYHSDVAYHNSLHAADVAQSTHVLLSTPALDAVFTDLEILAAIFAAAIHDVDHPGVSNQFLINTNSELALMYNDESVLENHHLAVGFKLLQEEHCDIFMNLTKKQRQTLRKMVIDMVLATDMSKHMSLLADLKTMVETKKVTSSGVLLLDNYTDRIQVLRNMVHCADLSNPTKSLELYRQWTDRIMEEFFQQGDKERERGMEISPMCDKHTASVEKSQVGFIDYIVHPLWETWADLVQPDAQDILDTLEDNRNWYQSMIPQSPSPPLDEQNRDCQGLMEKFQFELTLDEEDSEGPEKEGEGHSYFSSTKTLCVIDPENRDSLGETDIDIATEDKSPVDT
# Cytochrome P450 2D6 (Homo sapiens), sequence (P10635 whole entry, looked up): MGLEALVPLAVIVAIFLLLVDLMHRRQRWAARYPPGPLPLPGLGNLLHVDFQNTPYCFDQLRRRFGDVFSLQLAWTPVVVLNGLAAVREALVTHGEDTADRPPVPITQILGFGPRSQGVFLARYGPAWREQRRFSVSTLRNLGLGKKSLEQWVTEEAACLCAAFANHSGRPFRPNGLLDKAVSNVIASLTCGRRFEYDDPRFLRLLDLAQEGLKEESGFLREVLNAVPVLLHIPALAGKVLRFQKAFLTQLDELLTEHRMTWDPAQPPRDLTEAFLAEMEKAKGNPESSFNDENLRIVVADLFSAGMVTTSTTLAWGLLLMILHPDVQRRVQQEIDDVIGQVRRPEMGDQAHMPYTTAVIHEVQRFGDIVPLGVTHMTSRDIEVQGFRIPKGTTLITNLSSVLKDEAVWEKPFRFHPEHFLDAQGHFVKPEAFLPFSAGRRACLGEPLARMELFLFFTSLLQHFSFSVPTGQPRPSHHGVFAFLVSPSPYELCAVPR
# Cytochrome P450 2C19 (Homo sapiens), sequence (P33261 whole entry, looked up): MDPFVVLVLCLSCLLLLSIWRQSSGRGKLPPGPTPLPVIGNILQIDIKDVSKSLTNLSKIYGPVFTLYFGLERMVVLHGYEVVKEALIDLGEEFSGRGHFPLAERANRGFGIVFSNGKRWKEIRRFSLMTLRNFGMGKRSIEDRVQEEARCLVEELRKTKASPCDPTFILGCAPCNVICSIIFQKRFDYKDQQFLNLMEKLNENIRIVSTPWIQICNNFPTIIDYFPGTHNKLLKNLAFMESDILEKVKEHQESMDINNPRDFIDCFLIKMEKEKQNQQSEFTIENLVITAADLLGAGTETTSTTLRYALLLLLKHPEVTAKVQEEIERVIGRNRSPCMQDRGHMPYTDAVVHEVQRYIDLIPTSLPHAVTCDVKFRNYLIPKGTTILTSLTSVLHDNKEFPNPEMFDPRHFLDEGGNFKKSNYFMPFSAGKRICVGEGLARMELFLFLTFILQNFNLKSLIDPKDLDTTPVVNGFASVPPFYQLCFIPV
Structure (SMILES),Potency [1],Potency [2],Potency [3],Potency [4],Potency [5],Potency [6],Potency [7]
Cc1cc(CNC(=O)[C@H]2C[C@@H]2[C@H](NP(=O)(c2ccccc2)c2ccccc2)c2ccccc2)nn1C,inactive,inactive,inactive,2.51 µM (active),inactive,–,–
COC(=O)[C@@]1(Cc2ccc(F)cc2)[C@H]2c3cc(C(=O)N(C)C)n(Cc4ccc(C(F)(F)F)nc4)c3C[C@H]2CN1C(=O)c1ccccc1,inactive,inactive,inactive,1.26 µM (active),inactive,–,–
CC1(C)C(=O)C(c2ccccc2)=C2CN3C(=O)N(CCc4ccccc4)C(=O)C3(Cc3ccc(F)cc3)C=C21 (stereo unspecified),15.8 µM (active),inactive,inactive,3.16 µM (active),inactive,–,–
COC(=O)[C@@]1(Cc2ccccc2)[C@H]2c3cc(C(=O)N4CCCC4)n(Cc4ccc(C)o4)c3C[C@H]2CN1C(=O)c1ccccc1,12.6 µM (active),inactive,inactive,2 µM (active),inactive,–,–
Cc1ccc(CNC(=O)[C@H]2C[C@@H]2[C@H](NP(=O)(c2ccccc2)c2ccccc2)c2ccccc2)c(F)c1F,inactive,inactive,inactive,0.316 µM (active),inactive,–,–
COC(=O)[C@@]1(Cc2ccccc2)[C@H]2c3cc(C(=O)N4CCCC4)n(Cc4c(CO)[nH]cc(C)c4=O)c3C[C@H]2CN1C(=O)c1ccccc1,5.01 µM (active),inactive,inactive,2.51 µM (active),inactive,–,–
Cc1cc(CNC(=O)[C@@H]2C[C@H]2[C@@H](NP(=O)(c2ccccc2)c2ccccc2)c2ccccc2)nn1C,inactive,inactive,inactive,0.398 µM (active),inactive,–,–
COC(=O)[C@@]1(Cc2ccc(OC)cc2)[C@H]2c3cc(C(=O)N4CCCC4)n(CCn4cc([N+](=O)[O-])nc4C)c3C[C@H]2CN1C(=O)c1ccccc1,inactive,inactive,inactive,3.98 µM (active),inactive,–,–
C[C@@H](C(=O)Nc1ccc2ccccc2c1)[C@H]1C[C@]1(C)[C@H](NS(=O)(=O)c1ccc2ccccc2c1)c1ccccc1,inactive,inactive,inactive,7.94 µM (active),inactive,3.16 µM (active),0.251 µM (active)
C[C@@H](C(=O)NCc1ccccn1)[C@H]1C[C@]1(C)[C@H](NC(=O)OCc1ccccc1)c1ccccc1,25.1 µM (active),inactive,inactive,5.01 µM (active),inactive,12.6 µM (active),2 µM (active)
COC(=O)[C@@]1(Cc2ccc(OC)cc2)[C@H]2c3cc(C(=O)N4CCCC4)n(Cc4ccc(C(F)(F)F)nc4)c3C[C@H]2CN1C(=O)c1ccccc1,inactive,inactive,inactive,3.16 µM (active),inactive,–,–
Cc1nn(C)c(Cl)c1S(=O)(=O)N[C@@H](c1ccccc1)[C@]1(C)C[C@H]1[C@@H](C)C(=O)Nc1ccc2ccccc2c1,5.01 µM (active),inactive,inactive,1.26 µM (active),inactive,–,–
C[C@@H](C(=O)Nc1ccc2ccccc2c1)[C@H]1C[C@]1(C)[C@H](NC(=O)Oc1ccc(F)cc1)c1ccccc1,inactive,inactive,inactive,0.794 µM (active),inactive,2.51 µM (active),–
CCCC[C@@H]1C[C@H]1C(NC(=O)c1cccnc1)c1ccc(Cl)cc1 (stereo partly specified),7.94 µM (active),inactive,inactive,0.0794 µM (active),inactive,–,–
COC(=O)[C@@]1(Cc2ccc(F)cc2)[C@@H]2[C@@H](CC(=O)[C@H]2CC(=O)C(=O)N(C)C)CN1C(=O)c1ccccc1,inactive,inactive,inactive,6.31 µM (active),inactive,–,–
COC(=O)[C@@]1(Cc2ccc(F)cc2)[C@H]2c3cc(C(=O)N(C)C)n(CCCNc4ccc(C(F)(F)F)cc4Cl)c3C[C@H]2CN1C(=O)c1ccccc1,inactive,inactive,inactive,1.58 µM (active),inactive,–,–
CC[C@H]1C2=C3C(CC[C@H]4C(OCc5ccc(F)cc5C(F)(F)F)OC[C@](C)([C@@H]34)N(C(=O)OC(C)(C)C)C2)C(COC)C1COC (stereo partly specified),inactive,inactive,inactive,–,inactive,–,–
CC[C@H]1C2=C3C(CC[C@H]4C(OC)OC[C@](C)([C@@H]34)N(C(=O)OC(C)(C)C)C2)C(CO)C1CO (stereo partly specified),12.6 µM (active),inactive,inactive,–,inactive,–,–

Structure (SMILES),Potency [1],Potency [2],Potency [3],Potency [4],Potency [5],Potency [6],Potency [7]
COc1ccc(COC2OC[C@]3(C)[C@H]4C5=C(CN3C(=O)OC(C)(C)C)[C@H](C)C(CO)C(CO)C5CC[C@@H]24)cc1 (stereo partly specified),inactive,inactive,inactive,–,inactive,–,–
CCCC1(C(=O)OC)C=C2C(=C(C)C(=O)C2C)CN1 (stereo unspecified),inactive,inactive,inactive,–,inactive,–,–
COC(=O)[C@@H]1C[C@H]1[C@@H](NC(=O)c1cc(C)on1)c1ccccc1,20 µM (active),inactive,inactive,–,inactive,–,–
COC(=O)C1(C)C=C2C(=C(c3ccccc3)C(=O)C2C)CN1 (stereo unspecified),15.8 µM (active),inactive,inactive,–,inactive,–,–
COC(=O)C1(Cc2ccccc2)C=C2C(=C(C)C(=O)C2C)CN1 (stereo unspecified),10 µM (active),inactive,inactive,–,inactive,–,–
C[C@@H](C(=O)Nc1ccc2ccccc2c1)[C@@H]1C[C@@]1(C)[C@@H](NC(=O)c1ccncc1Cl)c1ccccc1,25.1 µM (active),inactive,inactive,–,inactive,–,–
C[C@@]1(C(NC(=O)Cc2ccccc2)c2ccc(-c3ccccc3)cc2)C[C@H]1C1CCCCC1 (stereo partly specified),inactive,inactive,inactive,–,inactive,–,–
C[C@@H](C(=O)O)[C@@H]1C[C@@]1(C)[C@@H](NC(=O)OCc1ccccc1)c1ccccc1,inactive,inactive,inactive,–,inactive,–,–
C[C@@H](C(=O)Nc1ccc2ccccc2c1)[C@@H]1C[C@@]1(C)[C@@H](NC(=O)Oc1ccc(F)cc1)c1ccccc1,inactive,inactive,inactive,–,inactive,–,–
CCCC/C=C/C(NC(=O)C(C)(C)C)c1ccccc1 (stereo unspecified),20 µM (active),inactive,inactive,–,inactive,–,–
COC(=O)C1(CC(C)C)C=C2C(=C(C(C)C)C(=O)C2C)CN1 (stereo unspecified),15.8 µM (active),inactive,inactive,–,inactive,–,–
O=C(NCc1nc2ccccc2[nH]1)[C@H]1C[C@@H]1[C@H](NP(=O)(c1ccccc1)c1ccccc1)c1ccccc1,15.8 µM (active),inactive,inactive,–,inactive,–,–
CCc1c2c(nc3cccc(C(C)C)c13)-c1cccc(=O)n1C2,0.501 µM (active),inactive,inactive,–,inactive,–,–
COC(=O)[C@@H]1C[C@H]1[C@@H](NC(=O)c1cc(C)nn1C)c1ccccc1,15.8 µM (active),inactive,inactive,–,inactive,–,–
CC(C)=C1C(=O)C(c2ccccc2)=C2CN3C(=O)N(CCc4ccccc4)C(=O)[C@]3(Cc3ccccc3)[C@H]21,inactive,inactive,inactive,–,inactive,–,–
C[C@@H](C(=O)NCc1nc2ccccc2[nH]1)[C@@H]1C[C@@]1(C)[C@@H](NC(=O)OCc1ccccc1)c1ccccc1,12.6 µM (active),inactive,inactive,–,inactive,–,–
COC(=O)C1(Cc2ccccc2)C2c3cc(C(=O)N4CCCC4)n(Cc4ccc(OC(F)(F)F)cc4)c3CC2CN1C(=O)c1ccccc1 (stereo unspecified),inactive,inactive,inactive,–,inactive,–,–
